The source of these data is PubChem BioAssay (NCATS).

Each structure is given as a SMILES string. Results filed as inconclusive are left out. Activity calls are given as the source filed them. Calls come from the whole dose curve; as a rule, active = well fitted curve in either direction with a large enough effect (not every such curve was filed as active); inconclusive = small, poorly fitted or top-dose-only effect, or another doubt; inactive = flat fitted curve, though single readings scatter.
% is set by controls: 0 for no effect and ±100 for the full control effect.

For the experiment, the target named is Mitogen-activated protein kinase 10 (Mus musculus) (UniProt Q61831). The experiment can be described thus: JNK3 AlphaScreen Assay (AID 530).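 Note: kinase came from lysate of stimulated human HepG2 cells.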 The settings on record: JNK3 lysate, c-Jun phosphorylation; series mostly up to 57.1 µM; activity change, negative = inhibition: at the top concentration. From the text:
NIH Chemical Genomics Center [NCGC]
NIH Molecular Libraries Screening Centers Network [MLSCN]
The c-jun N-terminal kinase (JNK) family are serine/threonine protein kinases that phosphorylate c-jun, a component of the transcription factor […] (AP-1). JNK kinases are members of the mitogen-activated protein kinase family including the extracellular regulated kinases and p38 kinases. Three JNK genes (JNK 1, 2, and 3) have been identified in humans so far. JNK1 and JNK2 have a broad distribution and JNK3 is primarily found in neuronal tissues and cardiac myocytes.
JNK3 has been under consideration as a target for the treatment of neurodegenerative disorders. […] JNK pathway is also involved in pathological process in a mouse model of Parkinson's disease (Xia et al., 2001).
Given these potential tissue distributions and links to neuroprotection, JNK3 inhibitors should provide useful investigational tools to study the role of this kinase in several diseases including, arthritis, stroke, myocardial infarction, ischemic injury and Parkinson's disease.
A homogeneous AlphaScreen is developed to measure the activity of JNK3. AlphaScreen is a two bead-based proximity-dependent chemical energy transfer luminescent assay platform. The phosphorylation of a biotinylated c-jun substrate by JNK3 can be detected with an antibody raised against phosphorylated c-jun. This process brings streptavidin donor beads and Protein-A acceptor beads to within a proximity range of <200 nm, and subsequently lead a chemical luminescent reaction upon exciting donor beads with 680 nm laser excitation light. Inhibition of JNK3 activity by small molecules and subsequent decrease in the antibody binding to biotinylated c-jun could attenuate or abolish this chemical luminescent reaction.
Yang DD, Kuan CY, Whitmarsh AJ, Rincon M, Zheng TS, Davis RJ, Rakic P and Flavell RA (1997) Absence of excitotoxicity-induced apoptosis in the hippocampus of mice lacking the Jnk3 gene. Nature 389:865-870. [PMID: 9349820]
Herdegen T, Claret FX, Kallunki T, Martin-Villalba A, Winter C, Hunter T, and Karin M (1998) Lasting N-terminal phosphorylation of c-Jun and activation of c-Jun N-terminal kinases after neuronal injury. J.Neurosci. 18:5124-5135. [PMID: 9651196]
Xia XG, Harding T, Weller M, Bieneman A, Uney JB and Schulz JB (2001) Gene transfer of the JNK interacting protein-1 protects dopaminergic neurons in the MPTP model of Parkinson's disease. Proc.Natl.Acad.Sci.U.S.A. 98:10433-10438.
NCGC Assay Protocol Summary:
GST-cJun (1-79) (Stratagene, La Jolla CA, #205145) was biotnylated by PerkinElmer (PerkinElmer-BioSignalInc. Montreal, Canada) and was detectable by the streptavidin Donor beads. Anti-(phospho)cJun (Ser73) antibody was from UpState (Charlottesvilles, VA, #06-659). JNK3-containing lysates were generated from HepG2 cells and pre-activated by interleukin1-beta and tumor necrosis factor alpha. All reagents were stored at -20 C before using. Phosphorylated biotinylated-GST-cJun was recognized by Anti-(phospho)cJun (Ser73) antibody and this process brings acceptor and donor beads together. Therefore JNK3 phosphorylation of cJun can be measured by Alpha reading by EnVision (PerkinElmer, Boston, MA).
The composition of kinase buffer was (in mM) 20 tris- HCl (pH 7.6) 10 MgCl2, 1 DTT, and 0.1 Na3VO4 and 0.01% Tween-20. Beads were diluted in detection buffer containing (in mM) 20 tris-HCl (pH 7.7), 20 NaCl and 80 EDTA and 0.3% BSA. The assay was performed at room temperature. All compounds were screened as titrations from 0.6 nM to 46 uM final concentration. The assay was performed in 1536-well format (white solid bottom and untreated) as follows:
Sequence,Parameter,Value,Description
1,Reagent,3 uL,Biotin-GST-cJun, Anti-(phospho)cJun and pre-activated JNK3-containing lysates
2,Compound,23 nL,Final concentration was 0.6nM to 46uM
3,Time,15 minutes,Room Temperature
4,Reagent,1 uL,ATP final concentration 10uM
6,Reagent,0.5 uL,2ng/well bead mixture
[…]
In general terms: Alpha assays give light when donor and acceptor beads are brought close together.
As to `C=CCN1C[C@H](C)N([C@@H](c2ccccc2)c2ccc(C(=O)N(CC)CC)cc2)C[C@H]1C`, the “activity change, negative = inhibition” value was -0.519% (inactive).

As for `C[C@H]1C[C@H](C)C(=O)[C@@H]([C@H](O)CC2CC(=O)NC(=O)C2)C1`, the outcome was inactive.

Take `O=C(O)[C@H]1[C@H]2CN[C@H](C(=O)O)[C@H]21`: the “activity change, negative = inhibition” value is -6.6% (inactive).

As to `N[C@H](CCP(=O)(O)O)C(=O)O`, the outcome was inactive.

On to `Oc1c(Cl)c(Cl)c(Cl)c(Cl)c1Cl`, for which the “activity change, negative = inhibition” value was -10.1% (inactive).

With `Oc1ccc2c3c1O[C@H]1c4c(c5ccccc5n4Cc4ccccc4)C[C@]4(O)[C@H](C2)N(CC2CC2)CC[C@@]314`, the “activity change, negative = inhibition” value was -8.98% (inactive).

Turning to `c1ccc(Nc2ccc3ccccc3c2)cc1`, the “activity change, negative = inhibition” value was 25.4% (inactive).

With `NC(=NCCc1ccc(I)cc1)SCCCc1cnc[nH]1`, the “activity change, negative = inhibition” value was -1.97% (inactive).

For the compound `N[C@@]1(C(=O)O)CC[C@H](C(=O)O)C1`, the call was inactive.

On to `COc1ccn(C)c(=O)c1C#N`, for which the “activity change, negative = inhibition” value is -6.44% [at 25.6 µM] (inactive).

For the compound `CCC[C@@H]1CC2=CC(=O)CC[C@]2(C)[C@@H]2CC[C@@]3(C)[C@H](CC[C@]3(O)CCC(=O)O)[C@H]12`, the “activity change, negative = inhibition” value was -28.9% (inactive).

In the case of `NC(N)=Nc1ccc2[nH]c3c(c2c1)C[C@]1(O)[C@@H]2Cc4ccc(O)c5c4[C@]1(CCN2CC1CC1)[C@@H]3O5`, the “activity change, negative = inhibition” value is -12% (inactive).

Turning to `CC(C)(C)c1o[nH]c(=O)c1C[C@H](N)C(=O)O`, the compound was called inactive.

On to `CCCn1c(C)c(C(=O)c2cccc3ccccc23)c2ccccc21`, for which the “activity change, negative = inhibition” value was -19.3% (inactive).

On to `O=C(O)c1ccccc1-c1c2cc(Br)c(=O)cc-2oc2[c]([Hg])c(O)c(Br)cc12`, for which the “activity change, negative = inhibition” value is 1.89% [at 25.6 µM] (inactive).

Turning to `Ic1cncc(OC[C@@H]2CCN2)c1`, the “activity change, negative = inhibition” value is -6.8% (inactive).

As to `NC[C@@H](CC(=O)O)c1ccc(Cl)cc1`, the call was inactive.

For `CN(C(=O)Cc1ccccc1)[C@H](CN1CCCC1)c1ccccc1`, the “activity change, negative = inhibition” value is -12.6% (inactive).

As for `C(=C/c1ccccc1)/CN1CCN(CCOC(c2ccccc2)c2ccccc2)CC1`, the “activity change, negative = inhibition” value was -4.59% (inactive).

For `C=C(C)CN1CC[C@@]23c4c5ccc(O)c4O[C@H]2c2[nH]c4ccccc4c2C[C@]3(O)[C@@H]1C5`, the “activity change, negative = inhibition” value was 18.6% (inactive).

Turning to `CC(=O)O[C@@H]1CN2CCC1CC2`, the “activity change, negative = inhibition” value was 15.9% (inactive).

Consider `Oc1ccc2c3c1O[C@H]1c4[nH]c5c(c4C[C@@]4(O)[C@@H](C2)N(CC2CC2)CC[C@]314)C[C@]1(O)[C@H]2Cc3ccc(O)c4c3[C@@]1(CCN2CC1CC1)[C@@H]5O4`, for which the “activity change, negative = inhibition” value is -6.16% (inactive).

In the case of `Cc1ccccc1O`, the “activity change, negative = inhibition” value is 5.92% (inactive).

On to `Cc1o[nH]c(=O)c1C[C@@H](N)C(=O)O`, for which the “activity change, negative = inhibition” value was -17.9% (inactive).

In the case of `Oc1ccccc1Cl`, the “activity change, negative = inhibition” value is 13.3% (inactive).

As for `CN(C(=O)Cc1ccc(Cl)c(Cl)c1)[C@H](CN1CCCC1)c1ccccc1`, the “activity change, negative = inhibition” value was -14.6% (inactive).

`C/C(=C\C=C/[C@@H](C)C(=O)O)[C@H]1CN[C@H](C(=O)O)[C@@H]1CC(=O)O`: the “activity change, negative = inhibition” value was 25.9% (inactive).

For `CC(C)(Cc1c[nH]c2ccc(Cl)cc12)NCCOc1ccccc1OCC1CC1`, the “activity change, negative = inhibition” value was 4.12% (inactive).

In the case of `COc1ccc2c(c1)[nH]c1c(C)nccc12`, the “activity change, negative = inhibition” value was -11.6% [at 25.6 µM] (inactive).

Turning to `CC1=C(O)C(=O)[C@H]2O[C@@H]2C1=O`, the “activity change, negative = inhibition” value was -43.9% (inactive).

As for `C[C@@H](N)Cn1ccc2cc(F)c(Cl)cc21`, the “activity change, negative = inhibition” value is -6.25% (inactive).

Turning to `c1ccc2c(c1)OC[C@@H](C1=NCCN1)O2`, the call was inactive.

On to `COc1ccc(CNC(=O)/C=C\c2ccc3[nH]cc(CCN(C)C)c3c2)cc1`, for which the compound was called inactive.

Consider `CNc1ccc2oc(C[C@H]3O[C@]4(CC[C@H]3C)O[C@H]([C@H](C)C(=O)c3ccc[nH]3)[C@H](C)C[C@H]4C)nc2c1C(=O)O`, for which the “activity change, negative = inhibition” value is -7.92% (inactive).

Turning to `COC(=O)c1cc2c(cn1)[nH]c1ccccc12`, the “activity change, negative = inhibition” value is -1.19% (inactive).

`Clc1ccc([C@@H]2C[C@H]3CC[C@@H]2N3)cn1`: the “activity change, negative = inhibition” value is -18.1% (inactive).

Turning to `CN(C(=O)Cc1ccc(Cl)c(Cl)c1)[C@@H](CN1CCCC1)c1cccc(OCC(=O)O)c1`, the “activity change, negative = inhibition” value was 14.5% (inactive).

Turning to `C[C@@H](C(=O)OC1C[C@H]2CC[C@@H](C1)N2C)c1ccc(Br)cc1` (stereo not given in full), the “activity change, negative = inhibition” value is -15.3% (inactive).

In the case of `CCOc1cc(C=O)ccc1O`, the “activity change, negative = inhibition” value was 2.64% (inactive).

As for `O=C(O)Cc1cccnc1C(=O)O`, the “activity change, negative = inhibition” value is -15.3% (inactive).
